Where “and” joins values, the source holds several entries; their conditions need not be identical. Identical values can stand only once. Calls of active or inactive are those of the source.

The subject of assay [1] is Human papillomavirus type 1a protein E7 (residues 44-93). In words: small molecules binding HPV E7 44-93 – biochemical, small-molecule microarray, residues 44-93, 635 nm fluorescence, primary screen (AID 1108).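 Note: E7 fragment applied at 1 µg/mL in TBST for 1 h at 4 C; score combines spot fluorescence with its signal to noise ratio.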 The following applies: fluorescence 635 nm, higher = more signal.
Assay [2] in a line: hepatitis C replication reporter changes, two-sided – Huh7 cells, luciferase reporter, HCV replication inhibitor project, primary screen (AID 1109).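 Note: huh7 hepatoma cells harbouring a luciferase neomycin HCV replicon reporter; luciferase luminescence as measure of HCV replicon replication; test concentration not given here.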 As to conditions: Huh7 HCV replicon luciferase reporter, 48 h; higher = more signal.
Assay [3] has as its target Left-right determination factor 2 (Homo sapiens) (UniProt O00292). In words: small molecules binding LEFTY2 protein – biochemical, small-molecule microarray, 635 nm fluorescence scan, primary screen (AID 1110). The following applies: higher = more signal.
For assay [4], the target named is Calmodulin-1 (Homo sapiens) (UniProt P0DP23). The assay is described as follows: small molecules binding calmodulin-1 with EGTA – biochemical, small-molecule microarray, Cy5-labelled CALM1, profiling panel (AID 1111).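 Note: labelled calmodulin applied in Tris saline Tween buffer holding calcium plus EGTA and DTT.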 As to conditions: Cy5-CALM1 binding fluorescence, higher = more signal.
For assay [5] the target is unchanged. The assay is described as follows: small molecules binding Ca-loaded calmodulin-1 – biochemical, small-molecule microarray, Cy5-labelled CALM1, plus calcium, artefact control for SMM control-protein annotation, profiling panel (AID 1112).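 Note: score merges spot fluorescence with signal to noise from triplicate slides.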 The following applies: Cy5-CALM1 binding fluorescence, higher = more signal.
Assay [6] is described as follows: probe aWnt5a binding to arrayed compounds – biochemical, biotinylated probe, 635/667 nm fluorescence, primary screen (AID 1113).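 Note: score merges 667 nm fluorescence intensity with signal-to-noise per printed feature.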 The following applies: small-molecule microarray, higher = more signal.
A short description of assay [7]: probe aShh binding to arrayed compounds – biochemical, biotinylated probe, 635/667 nm fluorescence, primary screen (AID 1114).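 Note: probe is biotin-labelled aShh protein from a stem cell growth factor screen; measures binding of labelled protein to compounds printed on the slide; score merges feature fluorescence at 667 nm with signal-to-noise.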 As to conditions: small-molecule microarray, higher = more signal.
Assay [8] in a line: probe aNog binding to arrayed compounds – biochemical, biotinylated probe, 635/667 nm fluorescence, primary screen (AID 1115).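 Note: probe is biotinylated aNog protein used at 0.15 µg/mL for 1 h at 4 C; z-score combines 667 nm fluorescence of each spot with its signal to noise.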 As to conditions: small-molecule microarray, higher = more signal.
Assay [9] addresses Torsin-1A-interacting protein 1 (Homo sapiens) (UniProt Q5JTV8). In words: compound microarray binding of lysate hLAP1 – cell lysate, small-molecule microarray, COS7 lysate, 635/667 nm fluorescence, primary screen (AID 1116). As to conditions: 635 nm fluorescence, higher = more signal.
Assay [10] has as its target Alpha-bungarotoxin (Bungarus multicinctus) (UniProt P60615). The assay is described as follows: compounds binding labelled alpha-BTX control protein – biochemical, small-molecule microarray, Alexa647 label, 635/667 nm fluorescence, artefact control for SMM control protein annotation, profiling panel (AID 1117). The following applies: alpha-BTX-A647 binding fluorescence, higher = more signal.

The target in assay [11] is Albumin (Bos taurus) (UniProt P02769). The assay is described as follows: compounds binding labelled BSA control protein – biochemical, small-molecule microarray, Alexa647 label, 635/667 nm fluorescence, artefact control for SMM control protein annotation, profiling panel (AID 1118).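 Note: score merges 667 nm emission intensity and signal-to-noise per printed compound spot.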 The following applies: BSA-A647 binding, fluorescence 635 nm, higher = more signal.
Assay [12] is described as follows: probe aXIP binding to arrayed compounds – biochemical, NeuroSMM set, 635/667 nm fluorescence, primary screen (AID 1119).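 Note: probe is the protein aXip251-270 applied at 1 µg/mL to compound-printed slides; binding of probe to printed compounds measured as 667 nm fluorescence plus signal to noise.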 As to conditions: small-molecule microarray, higher = more signal, called active from +8 up or from −8 down.
Assay [13] is described as follows: probe aNOTCH3 binding on compound microarray – biochemical, small-molecule microarray, 635/667 nm fluorescence, primary screen (AID 1120).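 Note: probe is a biotin-tagged antibody raised against NOTCH3 rather than NOTCH3 protein; score merges spot fluorescence near 667 nm with spot signal to noise.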 The following applies: higher = more signal.
Assay [14] is described as follows: probe aNOTCH2 binding on compound microarray – biochemical, small-molecule microarray, 635/667 nm fluorescence, primary screen (AID 1121).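 Note: score merges feature fluorescence read at 667 nm with its signal to noise.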 The following applies: higher = more signal.
Assay [15] addresses Carbonic anhydrase 2 (Homo sapiens) (UniProt P00918). In words: compounds binding carbonic anhydrase 2 – biochemical, small-molecule microarray, Alexa647-labelled CAII, profiling panel (AID 1122). The following applies: CAII-A647 binding fluorescence, higher = more signal.
Assay [16] can be described thus: COS7 lysate on small-molecule microarray, probe aHis, 635 nm (AID 1123).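 Note: z-score combines 667nm fluorescence intensity with signal-to-noise per printed compound spot.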 As to conditions: COS7 cell lysate, fluorescence, higher = more signal.
Assay [17] can be described thus: probe aLAP1 signal on lysate-treated microarray – cell lysate, small-molecule microarray, COS7 lysate, primary screen (AID 1124).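 Note: lysate comes from COS7 cells expressing LAP1 and is applied at 0.3 µg/mL; score merges spot fluorescence near 667 nm with signal-to-noise over triplicate slides.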 As to conditions: probe aLAP1, fluorescence, higher = more signal.
The test system of assay [18] is Sam68 (KHDRBS1). In words: compounds binding KHDRBS1 protein – biochemical, small-molecule microarray, 635 nm fluorescence, primary screen (AID 1125).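 Note: score merges 667 nm channel intensity with signal to noise over triplicate slides.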 As to conditions: higher = more signal.
Assay [19] relates to Chordin-like protein 2 (CHRDL2). In words: compounds binding chordin-like 2 – biochemical, small-molecule microarray, 635 nm fluorescence, primary screen (AID 1126).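 Note: printed compound slides probed with Chrdl2 protein at 4 µg/mL for 1 h at 4 C; score merges 667 nm emission intensity with signal to noise over three replicate slides.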 As to conditions: fluorescence 635 nm, higher = more signal.
Assay [20] has as its target Concanavalin-A (Canavalia ensiformis) (UniProt P02866). In words: compounds binding concanavalin A lectin – biochemical, small-molecule microarray, Alexa647 label, 635 nm, artefact control for SMM control protein annotation, primary screen (AID 1127).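 Note: z combines 667 nm emission intensity with signal-to-noise across three replicate slides.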 As to conditions: ConA-A647 binding fluorescence, higher = more signal.

Torsin-1A-interacting protein 1 (Homo sapiens), sequence (Q5JTV8 whole entry, looked up): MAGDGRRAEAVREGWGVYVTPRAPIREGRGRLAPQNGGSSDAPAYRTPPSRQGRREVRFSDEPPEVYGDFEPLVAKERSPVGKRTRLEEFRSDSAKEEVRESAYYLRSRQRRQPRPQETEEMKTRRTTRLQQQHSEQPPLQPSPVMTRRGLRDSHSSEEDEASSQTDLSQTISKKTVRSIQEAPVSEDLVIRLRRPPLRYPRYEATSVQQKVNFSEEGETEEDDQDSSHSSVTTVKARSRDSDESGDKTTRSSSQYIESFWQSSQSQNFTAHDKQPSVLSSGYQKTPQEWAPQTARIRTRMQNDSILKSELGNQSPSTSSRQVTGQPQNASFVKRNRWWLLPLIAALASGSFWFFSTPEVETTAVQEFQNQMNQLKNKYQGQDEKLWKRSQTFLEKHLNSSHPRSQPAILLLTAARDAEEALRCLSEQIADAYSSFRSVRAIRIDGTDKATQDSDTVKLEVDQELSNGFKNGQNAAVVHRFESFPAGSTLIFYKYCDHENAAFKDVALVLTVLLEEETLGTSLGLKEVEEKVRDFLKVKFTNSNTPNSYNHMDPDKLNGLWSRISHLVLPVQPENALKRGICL
Concanavalin-A (Canavalia ensiformis), sequence (P02866 whole entry, looked up): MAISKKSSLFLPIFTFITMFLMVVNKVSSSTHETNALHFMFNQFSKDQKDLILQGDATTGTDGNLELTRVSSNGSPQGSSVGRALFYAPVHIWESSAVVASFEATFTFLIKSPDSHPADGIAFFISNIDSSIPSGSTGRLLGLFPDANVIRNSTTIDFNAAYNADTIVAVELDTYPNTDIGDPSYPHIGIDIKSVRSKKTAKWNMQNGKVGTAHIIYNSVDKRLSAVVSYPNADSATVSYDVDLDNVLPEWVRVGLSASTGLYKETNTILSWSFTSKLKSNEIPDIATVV
Left-right determination factor 2 (Homo sapiens), sequence (O00292 whole entry, looked up): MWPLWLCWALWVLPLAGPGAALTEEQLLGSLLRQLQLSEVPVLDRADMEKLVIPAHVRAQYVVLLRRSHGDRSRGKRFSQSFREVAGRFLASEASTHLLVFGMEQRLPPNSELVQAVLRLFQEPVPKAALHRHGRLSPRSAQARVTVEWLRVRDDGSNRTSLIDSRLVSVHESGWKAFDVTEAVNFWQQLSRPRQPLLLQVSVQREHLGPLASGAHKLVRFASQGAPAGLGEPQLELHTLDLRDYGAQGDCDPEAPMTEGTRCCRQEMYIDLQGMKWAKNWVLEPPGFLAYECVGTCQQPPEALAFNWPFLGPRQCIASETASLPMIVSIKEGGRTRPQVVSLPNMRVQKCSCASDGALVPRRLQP
Alpha-bungarotoxin (Bungarus multicinctus), sequence (P60615 whole entry, looked up): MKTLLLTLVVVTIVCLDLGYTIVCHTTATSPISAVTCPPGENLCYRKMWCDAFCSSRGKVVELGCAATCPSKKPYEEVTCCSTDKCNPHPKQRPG
Albumin (Bos taurus), sequence (P02769 whole entry, looked up): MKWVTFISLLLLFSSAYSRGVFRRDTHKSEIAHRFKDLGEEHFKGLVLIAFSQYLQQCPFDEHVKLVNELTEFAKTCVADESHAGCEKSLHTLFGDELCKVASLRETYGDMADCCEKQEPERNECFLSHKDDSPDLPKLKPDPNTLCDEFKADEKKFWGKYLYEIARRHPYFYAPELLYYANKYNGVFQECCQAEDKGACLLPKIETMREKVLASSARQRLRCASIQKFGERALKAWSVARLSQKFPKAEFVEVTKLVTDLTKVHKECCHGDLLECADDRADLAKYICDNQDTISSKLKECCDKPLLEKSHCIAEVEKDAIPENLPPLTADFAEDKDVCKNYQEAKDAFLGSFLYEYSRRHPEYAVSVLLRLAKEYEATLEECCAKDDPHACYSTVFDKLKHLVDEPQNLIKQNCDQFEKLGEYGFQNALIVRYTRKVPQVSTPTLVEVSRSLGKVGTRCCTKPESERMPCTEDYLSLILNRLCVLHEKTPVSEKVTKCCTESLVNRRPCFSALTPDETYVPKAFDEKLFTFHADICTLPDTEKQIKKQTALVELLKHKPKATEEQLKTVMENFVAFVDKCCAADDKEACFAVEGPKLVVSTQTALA

In the case of `C[N+](C)(C)CCCCCCNC(=O)[C@H]1C[C@H]2C(=O)N[C@@H](CCCC[N+](C)(C)C)C(=O)N2[C@H]1c1cccc(OCCO)c1`, the composite z-score in assay [1] is 0.519 and 0.362; in assay [3] it was 1.35 and 1.04; in assay [4], -0.742 and -0.31; in [5], -0.458 and 0.0972; in assay [6] it was -0.0981 and -0.0478; in [7], -0.291 and -0.167. Besides, the composite z-score in assay [8] was -0.0855 and 0.304; in [9] it was 0.953 and 0.544; in assay [10] it was 0.433 and -0.3; in assay [11], -0.239 and -0.101; in assay [13] it was -0.0647 and 0.203; in [14] it was -0.148 and 0.046. For the same molecule, the composite z-score is 0.655 and 0.419 in [15]; 0.897 and 0.214 in assay [16]; 0.479 and 0.285 in [17]; 0.861 and 0.669 in assay [18]; 1.22 and 1.04 in assay [19]; 0.606 and 0.352 in assay [20]. For the same molecule, the z-score in assay [2] was 1.38 and 1.18. In addition, the composite Z-score in assay [12] was 0.891 (inactive) and -0.166 (inactive).
Turning to `C=CCN(C(=O)C1N(CCOCCO)C(=O)C2C(C(=O)O)C3C=CC21O3)C(C)(C)C` (stereo not given), the composite z-score is -1.22 and -1.53 in assay [1]; -4.53 and -1.35 in [3]; -0.219 and -0.133 in assay [4]; 0.785 and 0.498 in [5]; -0.27 and -0.352 in assay [6]; -0.138 and -0.214 in [7]. Also, the composite z-score is -0.158 and -0.509 in assay [8]; -1.53 and -1.78 in assay [9]; -0.606 and -0.737 in [10]; 0.106 and -0.502 in assay [11]; -0.465 and -0.469 in assay [13]; -0.116 and -0.153 in assay [14]. For the same molecule, the composite z-score in assay [15] was -0.115 and -0.524; in assay [16], -0.717 and -1.47; in assay [17] it was -0.882 and -0.478; in assay [18] it was -1.29 and -0.941; in assay [19], -3.33 and -1.51; in assay [20], -0.455 and -0.884. Also, the z-score in assay [2] was 0.178 and 0.975. Moreover, the composite Z-score in assay [12] was 0.519 (inactive) and -0.158 (inactive).
As to `Cc1cc2c(nc1C)CCCN2CC(C)ON=C[C@@H](C)[C@H](OCc1ccccc1)C(C)C` (stereo not given in full), the composite z-score in assay [1] is -1.88; in assay [3], 0.339; in assay [4], -0.398; in assay [5] it was -0.304; in assay [6] it was -0.0125; in assay [7], -0.0035. For the same molecule, the composite z-score in assay [8] was 0.0811; in [9], -0.0342; in assay [10] it was -0.0161; in assay [11], -0.69; in [13], 0.0642; in assay [14], -0.0596. In addition, the composite z-score in assay [15] was -0.345; in assay [16], 0.0869; in assay [17] it was -0.442; in [18] it was -1.3; in [19], 0.173; in assay [20], -0.804. In [2], the z-score is -1.26. Further, the composite Z-score in assay [12] is 0.339 (inactive).
For the molecule `CCOC(=O)[C@@H]1CC=C2CC1C(=O)N1CCC[C@@H]1[C@H]2O[Si](C)(C)C(C)(C)C` (stereo not given in full), the composite z-score was -1.02 and -0.733 in [1]; -0.355 and 0.279 in [3]; -1.9 and -1.57 in assay [4]; -0.312 and -1.91 in assay [5]; -0.0512 and -0.252 in [6]; 0.0611 and -0.2 in assay [7]. For the same molecule, the composite z-score is -0.0863 and -0.48 in assay [8]; -0.496 and -1.03 in assay [9]; -0.922 and -1.49 in assay [10]; -0.657 and -0.964 in assay [11]; -0.227 and -0.352 in assay [13]; -0.147 and -0.202 in assay [14]. Further, the composite z-score in assay [15] was -0.33 and -0.492; in assay [16] it was -0.273 and -0.211; in [17] it was -0.687 and -0.442; in [18] it was -1.04 and -1.8; in [19], -0.486 and -0.0717; in assay [20] it was -2.59 and -3.25. Further, the z-score in assay [2] was -0.558 and -1.14. Also, the composite Z-score in assay [12] was 0.047 (inactive) and -0.365 (inactive).
As for `COC(=O)C1=C(C)N(Cc2ccccc2)[C@]23O[C@](C(=O)OC)(C(=O)N2[C@@H]1c1ccccc1)[C@H]1C(=O)N(C)C(=O)[C@H]13`, the composite z-score is 0.866 and 0.534 in assay [1]; 1.15 and 0.687 in [3]; 0.949 and -0.202 in assay [4]; 0.29 and -0.107 in assay [5]; -0.16 and -0.0165 in [6]; -0.237 and 0.165 in assay [7]. In addition, the composite z-score in [8] was -0.108 and -0.0008; in assay [9], 0.384 and 0.73; in assay [10], 0.0312 and -0.0037; in assay [11], 0.899 and 0.489; in assay [13], -0.212 and 0.0751; in [14], -0.116 and -0.148. For the same molecule, the composite z-score in assay [15] is 0.354 and 0.309; in [16] it was 0.909 and 0.901; in assay [17] it was 0.262 and -0.0393; in assay [18], 1.19 and 0.0927; in assay [19] it was 0.0101 and 0.385; in assay [20] it was 1.08 and -0.174. The z-score in assay [2] was -1.01 and 0.238. The composite Z-score in assay [12] was -0.0443 (inactive) and 0.0886 (inactive).
Consider `COC(=O)c1c2oc(c1C(=O)OC)C(=O)N[C@@H](Cc1ccccc1)Cn1cc(nn1)C1(CCCCC1)NC(=O)N[C@H](CO)CC2`, for which the composite z-score in assay [1] was 0.773 and 0.664; in assay [3], 0.564 and 0.328; in assay [4] it was 0.0754 and -0.157; in assay [5] it was 0.0102 and -0.607; in [6], -0.0403 and -0.0924; in [7], 0.0684 and -0.0904. For the same molecule, the composite z-score is -0.0604 and 0.149 in assay [8]; 2.36 and 0.399 in assay [9]; 1.53 and 0.281 in assay [10]; -0.14 and 0.517 in [11]; 0.13 and 0.0613 in [13]; 0.0165 and -0.0761 in [14]. In addition, the composite z-score in assay [15] was 0.713 and -0.0749; in assay [16] it was 1.72 and 0.833; in assay [17], 0.376 and 0.0667; in assay [18] it was 1.08 and 0.939; in [19] it was 0.518 and 0.124; in assay [20], 0.634 and 0.427. In assay [2], the z-score is -0.16 and -0.583. The composite Z-score in [12] was 0.167 (inactive) and 0.77 (inactive).

The record behind these values is PubChem BioAssay.
